Measurements from PMC7862700, “An all-to-all approach to the identification of sequence-specific readers for epigenetic DNA modifications on cytosine”.

Tests used:
Assay in all cases: DAPPL (digital affinity profiling via proximity ligation, sequencing); 10 mM Tris-HCl pH 7.5, 50 mM NaCl, 1 mM DTT, 4% glycerol, room temperature, 30 min; GST-TFs on glutathione beads, 16-mer random dsDNA library, 0.1% formaldehyde crosslink after washing; high values mean tight binding
FLI1 = target: T1, FLI1 (Homo sapiens, UniProt Q01543 1-452); conditions: protein: recombinant; tags: N-terminal GST; dsDNA, one strand shown
T1 sequence: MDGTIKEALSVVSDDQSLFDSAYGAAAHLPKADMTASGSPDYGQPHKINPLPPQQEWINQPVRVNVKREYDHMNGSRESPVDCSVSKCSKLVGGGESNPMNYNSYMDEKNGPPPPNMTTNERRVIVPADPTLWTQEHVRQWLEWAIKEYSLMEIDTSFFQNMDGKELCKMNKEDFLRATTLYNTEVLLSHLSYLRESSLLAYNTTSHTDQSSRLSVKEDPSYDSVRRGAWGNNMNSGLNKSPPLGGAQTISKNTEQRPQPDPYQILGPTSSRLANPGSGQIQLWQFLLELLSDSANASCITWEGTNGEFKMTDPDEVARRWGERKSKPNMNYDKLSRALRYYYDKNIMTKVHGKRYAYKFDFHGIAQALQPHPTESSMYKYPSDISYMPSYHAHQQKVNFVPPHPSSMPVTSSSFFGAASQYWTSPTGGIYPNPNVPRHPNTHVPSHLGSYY
Outline: (§1)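 A tag-only sample was pooled with DNA-barcoded human transcription factors that had been expressed in yeast as GST fusions and captured on glutathione beads. The pools were incubated for 30 min at room temperature with 200 nmole of a random double-stranded 16-mer DNA library in Tris/NaCl/DTT/glycerol buffer, then washed, crosslinked with 0.1% formaldehyde, proximity-ligated (BsaI/T4 ligase, 1 h, 37 °C), PCR-amplified and sequenced on an Illumina NextSeq500. Binding signal is each hexamer's read frequency for a factor divided by its frequency for the tag-only sample.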

ELK1 = target: T2, ELK1 (Homo sapiens, UniProt P19419 1-428); conditions: protein: recombinant; tags: N-terminal GST; dsDNA, one strand shown
T2 sequence: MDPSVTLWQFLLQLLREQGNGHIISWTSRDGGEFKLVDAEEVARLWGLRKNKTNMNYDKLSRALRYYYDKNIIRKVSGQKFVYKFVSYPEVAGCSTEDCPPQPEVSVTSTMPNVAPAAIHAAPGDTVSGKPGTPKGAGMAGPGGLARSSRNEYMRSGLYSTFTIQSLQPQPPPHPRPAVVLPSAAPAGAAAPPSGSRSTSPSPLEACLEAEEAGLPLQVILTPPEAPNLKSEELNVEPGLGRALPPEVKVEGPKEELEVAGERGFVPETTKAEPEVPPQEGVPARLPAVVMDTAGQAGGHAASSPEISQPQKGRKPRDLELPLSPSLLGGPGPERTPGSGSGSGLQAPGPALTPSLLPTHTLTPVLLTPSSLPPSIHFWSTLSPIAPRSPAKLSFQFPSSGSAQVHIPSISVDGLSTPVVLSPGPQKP
Outline: as §1

GABPA = target: T3, GABPA (Homo sapiens, UniProt Q06546 1-454); conditions: protein: recombinant; tags: N-terminal GST; dsDNA, one strand shown
T3 sequence: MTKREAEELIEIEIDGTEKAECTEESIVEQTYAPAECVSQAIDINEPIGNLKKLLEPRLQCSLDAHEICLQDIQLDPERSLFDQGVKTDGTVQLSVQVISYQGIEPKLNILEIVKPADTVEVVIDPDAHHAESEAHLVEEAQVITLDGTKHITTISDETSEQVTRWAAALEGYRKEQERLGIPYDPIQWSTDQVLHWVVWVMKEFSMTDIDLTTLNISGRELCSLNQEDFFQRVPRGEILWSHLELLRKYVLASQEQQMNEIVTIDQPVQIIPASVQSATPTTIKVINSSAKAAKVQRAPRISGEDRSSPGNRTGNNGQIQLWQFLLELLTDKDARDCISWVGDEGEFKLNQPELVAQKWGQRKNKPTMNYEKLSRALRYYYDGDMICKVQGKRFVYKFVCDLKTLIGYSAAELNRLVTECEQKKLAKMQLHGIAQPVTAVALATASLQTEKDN
Outline: as §1

ERG = target: T4, ERG (Homo sapiens, UniProt P11308 1-479); conditions: protein: recombinant; tags: N-terminal GST; dsDNA, one strand shown
T4 sequence: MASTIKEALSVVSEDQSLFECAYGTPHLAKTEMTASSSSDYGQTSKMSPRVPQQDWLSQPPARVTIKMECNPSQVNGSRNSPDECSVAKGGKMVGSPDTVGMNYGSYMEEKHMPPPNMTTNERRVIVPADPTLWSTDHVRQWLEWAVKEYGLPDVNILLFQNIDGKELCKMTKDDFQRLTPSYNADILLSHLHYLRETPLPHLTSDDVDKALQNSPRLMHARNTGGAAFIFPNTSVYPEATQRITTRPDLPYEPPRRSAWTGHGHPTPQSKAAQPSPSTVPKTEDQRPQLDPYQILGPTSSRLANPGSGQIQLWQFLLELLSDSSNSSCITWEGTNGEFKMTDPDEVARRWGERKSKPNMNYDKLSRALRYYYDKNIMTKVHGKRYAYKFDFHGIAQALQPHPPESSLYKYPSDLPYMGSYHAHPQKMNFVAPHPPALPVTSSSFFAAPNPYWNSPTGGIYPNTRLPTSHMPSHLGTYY
Outline: as §1

ELF1 = ELF1 (Homo sapiens, UniProt P32519 1-619); conditions: protein: recombinant; tags: N-terminal GST; dsDNA, one strand shown
Chain of ELF1 (P32519 whole entry): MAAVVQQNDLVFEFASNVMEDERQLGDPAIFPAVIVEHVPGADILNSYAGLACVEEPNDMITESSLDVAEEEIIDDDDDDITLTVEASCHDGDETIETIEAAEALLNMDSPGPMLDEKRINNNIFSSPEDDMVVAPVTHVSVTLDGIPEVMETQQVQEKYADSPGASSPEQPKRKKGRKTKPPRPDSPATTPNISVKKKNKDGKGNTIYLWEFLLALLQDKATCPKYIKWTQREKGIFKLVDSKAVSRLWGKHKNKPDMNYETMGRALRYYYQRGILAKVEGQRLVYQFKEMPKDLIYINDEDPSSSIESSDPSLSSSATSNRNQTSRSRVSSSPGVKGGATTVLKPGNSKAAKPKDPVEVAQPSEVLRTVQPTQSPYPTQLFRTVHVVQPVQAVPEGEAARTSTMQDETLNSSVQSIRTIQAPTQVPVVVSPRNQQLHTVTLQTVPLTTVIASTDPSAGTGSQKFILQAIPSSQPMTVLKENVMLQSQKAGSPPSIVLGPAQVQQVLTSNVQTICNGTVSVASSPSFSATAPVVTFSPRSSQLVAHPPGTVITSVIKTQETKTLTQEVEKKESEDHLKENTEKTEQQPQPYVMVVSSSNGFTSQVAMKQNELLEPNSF
Outline: as §1

EHF = target: T5, EHF (Homo sapiens, UniProt Q9NZC4 1-300); conditions: protein: recombinant; tags: N-terminal GST; dsDNA, one strand shown
T5 sequence: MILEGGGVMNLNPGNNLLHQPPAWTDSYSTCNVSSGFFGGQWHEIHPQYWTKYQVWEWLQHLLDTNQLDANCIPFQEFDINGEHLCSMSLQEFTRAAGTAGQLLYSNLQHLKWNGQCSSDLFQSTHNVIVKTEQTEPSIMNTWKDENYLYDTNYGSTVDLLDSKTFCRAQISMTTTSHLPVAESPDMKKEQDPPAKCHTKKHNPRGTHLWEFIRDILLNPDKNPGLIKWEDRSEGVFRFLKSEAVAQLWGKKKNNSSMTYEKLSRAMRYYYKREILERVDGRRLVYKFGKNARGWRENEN
Outline: as §1

SPI1 = SPI1 (Homo sapiens, UniProt P17947 1-270); conditions: protein: recombinant; tags: N-terminal GST; dsDNA, one strand shown
Outline: as §1

SPIB = SPIB (Homo sapiens, UniProt Q01892 1-262); conditions: protein: recombinant; tags: N-terminal GST; dsDNA, one strand shown
Chain of SPIB (Q01892 whole entry): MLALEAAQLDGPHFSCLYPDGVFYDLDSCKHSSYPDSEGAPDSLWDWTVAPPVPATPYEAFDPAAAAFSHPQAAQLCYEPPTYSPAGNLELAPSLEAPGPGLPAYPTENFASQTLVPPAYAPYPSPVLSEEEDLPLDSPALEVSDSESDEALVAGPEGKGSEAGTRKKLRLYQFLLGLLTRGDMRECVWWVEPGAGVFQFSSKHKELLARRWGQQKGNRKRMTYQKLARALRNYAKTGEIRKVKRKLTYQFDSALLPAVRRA
Outline: as §1

ELK3 = target: T6, ELK3 (Homo sapiens, UniProt P41970 1-407); conditions: protein: recombinant; tags: N-terminal GST; dsDNA, one strand shown
T6 sequence: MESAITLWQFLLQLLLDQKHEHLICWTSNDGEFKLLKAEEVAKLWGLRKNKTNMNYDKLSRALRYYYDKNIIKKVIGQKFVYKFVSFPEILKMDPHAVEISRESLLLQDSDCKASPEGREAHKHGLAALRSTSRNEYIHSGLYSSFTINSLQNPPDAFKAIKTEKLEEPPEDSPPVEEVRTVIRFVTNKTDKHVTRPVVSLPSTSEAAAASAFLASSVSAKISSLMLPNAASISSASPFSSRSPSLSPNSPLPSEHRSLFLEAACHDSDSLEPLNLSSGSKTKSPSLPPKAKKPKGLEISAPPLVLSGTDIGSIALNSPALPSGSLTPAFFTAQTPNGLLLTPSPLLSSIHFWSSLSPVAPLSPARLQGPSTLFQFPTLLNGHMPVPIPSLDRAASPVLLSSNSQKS
Outline: as §1

FEV = target: T7, FEV (Homo sapiens, UniProt Q99581 1-238); conditions: protein: recombinant; tags: N-terminal GST; dsDNA, one strand shown
T7 sequence: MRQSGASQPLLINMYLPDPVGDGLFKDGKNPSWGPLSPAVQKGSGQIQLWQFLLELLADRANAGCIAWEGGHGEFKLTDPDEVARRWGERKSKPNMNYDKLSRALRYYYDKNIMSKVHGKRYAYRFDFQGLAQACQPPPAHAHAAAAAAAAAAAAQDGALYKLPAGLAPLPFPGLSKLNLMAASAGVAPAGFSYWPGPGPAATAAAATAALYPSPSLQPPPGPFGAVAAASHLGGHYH
Outline: as §1

ETV5 = ETV5 (Homo sapiens, UniProt P41161 1-510); conditions: protein: recombinant; tags: N-terminal GST; dsDNA, one strand shown
Chain of ETV5 (P41161 whole entry): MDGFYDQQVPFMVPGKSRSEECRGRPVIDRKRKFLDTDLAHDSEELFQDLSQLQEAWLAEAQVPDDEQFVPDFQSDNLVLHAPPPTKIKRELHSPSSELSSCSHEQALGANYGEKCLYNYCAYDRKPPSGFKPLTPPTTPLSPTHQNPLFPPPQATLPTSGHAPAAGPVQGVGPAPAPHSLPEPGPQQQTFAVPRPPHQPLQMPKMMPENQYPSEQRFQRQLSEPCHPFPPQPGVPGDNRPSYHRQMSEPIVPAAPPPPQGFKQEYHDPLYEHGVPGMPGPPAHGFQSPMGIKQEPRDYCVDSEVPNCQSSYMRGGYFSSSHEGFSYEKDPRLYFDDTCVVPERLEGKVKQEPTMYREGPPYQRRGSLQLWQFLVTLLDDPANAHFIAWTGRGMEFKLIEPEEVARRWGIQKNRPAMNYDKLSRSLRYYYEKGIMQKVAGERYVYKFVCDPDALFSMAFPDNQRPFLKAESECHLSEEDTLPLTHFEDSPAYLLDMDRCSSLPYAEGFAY
Outline: as §1

HSF1 = HSF1 (Homo sapiens, UniProt Q00613 1-529); conditions: protein: recombinant; tags: N-terminal GST; chain copies: 3; dsDNA, one strand shown
Chain of HSF1 (Q00613 whole entry): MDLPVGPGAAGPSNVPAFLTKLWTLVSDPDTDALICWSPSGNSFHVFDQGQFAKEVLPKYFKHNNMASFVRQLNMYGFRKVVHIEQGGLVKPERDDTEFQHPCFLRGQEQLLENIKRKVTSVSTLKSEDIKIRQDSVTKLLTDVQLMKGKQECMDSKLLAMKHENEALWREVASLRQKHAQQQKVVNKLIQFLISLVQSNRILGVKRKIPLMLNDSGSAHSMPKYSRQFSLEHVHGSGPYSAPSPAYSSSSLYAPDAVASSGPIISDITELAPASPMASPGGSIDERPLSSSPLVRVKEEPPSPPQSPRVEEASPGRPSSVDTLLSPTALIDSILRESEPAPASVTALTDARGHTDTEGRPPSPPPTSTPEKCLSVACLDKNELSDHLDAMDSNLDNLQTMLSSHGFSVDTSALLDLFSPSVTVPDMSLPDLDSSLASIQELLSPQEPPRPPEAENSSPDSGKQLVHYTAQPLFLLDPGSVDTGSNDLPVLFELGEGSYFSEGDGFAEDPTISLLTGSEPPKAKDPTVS
Outline: as §1

SPIC = target: T8, SPIC (Homo sapiens, UniProt Q8N5J4 1-248); conditions: protein: recombinant; tags: N-terminal GST; dsDNA, one strand shown
T8 sequence: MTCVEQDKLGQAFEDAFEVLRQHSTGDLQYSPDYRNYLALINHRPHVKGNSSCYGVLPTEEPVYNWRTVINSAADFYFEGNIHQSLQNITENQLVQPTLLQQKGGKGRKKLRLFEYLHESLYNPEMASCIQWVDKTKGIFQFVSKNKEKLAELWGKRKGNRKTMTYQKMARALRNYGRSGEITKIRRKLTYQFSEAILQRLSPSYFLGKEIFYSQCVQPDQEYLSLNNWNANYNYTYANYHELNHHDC
Outline: as §1

ELF4 = ELF4 (Homo sapiens, UniProt Q99607 1-663); conditions: protein: recombinant; tags: N-terminal GST; dsDNA, one strand shown
Chain of ELF4 (Q99607 whole entry): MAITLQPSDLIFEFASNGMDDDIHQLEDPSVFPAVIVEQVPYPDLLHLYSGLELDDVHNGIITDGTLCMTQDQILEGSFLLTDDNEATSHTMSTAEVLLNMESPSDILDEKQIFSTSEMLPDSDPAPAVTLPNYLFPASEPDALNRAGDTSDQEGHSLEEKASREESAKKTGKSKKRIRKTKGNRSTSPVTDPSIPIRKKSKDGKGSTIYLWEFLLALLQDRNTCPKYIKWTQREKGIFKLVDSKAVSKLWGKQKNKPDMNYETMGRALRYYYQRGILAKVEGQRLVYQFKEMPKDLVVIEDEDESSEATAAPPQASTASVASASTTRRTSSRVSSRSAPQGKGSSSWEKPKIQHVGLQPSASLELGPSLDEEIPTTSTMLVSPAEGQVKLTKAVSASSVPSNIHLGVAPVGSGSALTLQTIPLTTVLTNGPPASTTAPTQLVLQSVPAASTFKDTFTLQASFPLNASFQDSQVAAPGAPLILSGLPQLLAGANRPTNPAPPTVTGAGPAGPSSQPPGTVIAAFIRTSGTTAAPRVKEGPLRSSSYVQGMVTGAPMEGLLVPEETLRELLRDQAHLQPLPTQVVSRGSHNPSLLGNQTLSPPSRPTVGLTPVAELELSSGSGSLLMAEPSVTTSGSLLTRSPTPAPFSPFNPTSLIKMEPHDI
Outline: as §1

ELK4 = target: T9, ELK4 (Homo sapiens, UniProt P28324-2 1-405); conditions: protein: recombinant; tags: N-terminal GST; dsDNA, one strand shown
T9 sequence: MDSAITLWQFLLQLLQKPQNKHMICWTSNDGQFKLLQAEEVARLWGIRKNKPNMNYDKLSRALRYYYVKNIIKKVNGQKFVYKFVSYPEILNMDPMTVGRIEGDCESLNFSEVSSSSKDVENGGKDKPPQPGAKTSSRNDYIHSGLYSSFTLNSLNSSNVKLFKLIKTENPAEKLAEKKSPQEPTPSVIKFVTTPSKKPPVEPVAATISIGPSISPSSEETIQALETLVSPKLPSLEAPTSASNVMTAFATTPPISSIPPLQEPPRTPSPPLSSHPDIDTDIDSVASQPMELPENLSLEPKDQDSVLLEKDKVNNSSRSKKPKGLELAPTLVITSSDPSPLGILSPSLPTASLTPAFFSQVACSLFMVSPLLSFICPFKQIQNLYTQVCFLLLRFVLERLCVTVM
Outline: as §1

ETV2 = target: T10, ETV2 (Homo sapiens, UniProt O00321 1-342); conditions: protein: recombinant; tags: N-terminal GST; dsDNA, one strand shown
T10 sequence: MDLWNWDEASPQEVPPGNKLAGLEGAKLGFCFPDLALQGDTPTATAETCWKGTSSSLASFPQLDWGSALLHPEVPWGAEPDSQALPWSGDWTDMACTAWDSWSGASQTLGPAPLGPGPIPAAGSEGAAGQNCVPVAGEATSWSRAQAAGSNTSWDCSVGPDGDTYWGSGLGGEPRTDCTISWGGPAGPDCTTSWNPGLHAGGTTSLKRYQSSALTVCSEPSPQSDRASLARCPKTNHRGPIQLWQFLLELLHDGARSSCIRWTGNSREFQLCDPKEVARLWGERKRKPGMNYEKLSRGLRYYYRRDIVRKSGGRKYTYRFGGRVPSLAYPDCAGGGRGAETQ
Outline: as §1

ELF3 = target: T11, ELF3 (Homo sapiens, UniProt P78545 1-371); conditions: protein: recombinant; tags: N-terminal GST; dsDNA, one strand shown
T11 sequence: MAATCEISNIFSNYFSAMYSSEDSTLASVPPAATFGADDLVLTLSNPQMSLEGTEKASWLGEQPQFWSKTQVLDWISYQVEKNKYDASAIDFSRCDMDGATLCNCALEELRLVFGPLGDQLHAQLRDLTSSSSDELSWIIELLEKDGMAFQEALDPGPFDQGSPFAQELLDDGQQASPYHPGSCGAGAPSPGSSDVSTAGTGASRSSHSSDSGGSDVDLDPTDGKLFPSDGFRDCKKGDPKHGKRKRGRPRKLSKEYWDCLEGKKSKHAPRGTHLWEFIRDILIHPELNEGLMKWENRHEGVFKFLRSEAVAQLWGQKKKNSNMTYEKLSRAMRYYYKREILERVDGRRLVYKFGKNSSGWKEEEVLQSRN
Outline: as §1

CRX = CRX (Homo sapiens, UniProt O43186 1-299); conditions: protein: recombinant; tags: N-terminal GST; dsDNA, one strand shown
Chain of CRX (O43186 whole entry): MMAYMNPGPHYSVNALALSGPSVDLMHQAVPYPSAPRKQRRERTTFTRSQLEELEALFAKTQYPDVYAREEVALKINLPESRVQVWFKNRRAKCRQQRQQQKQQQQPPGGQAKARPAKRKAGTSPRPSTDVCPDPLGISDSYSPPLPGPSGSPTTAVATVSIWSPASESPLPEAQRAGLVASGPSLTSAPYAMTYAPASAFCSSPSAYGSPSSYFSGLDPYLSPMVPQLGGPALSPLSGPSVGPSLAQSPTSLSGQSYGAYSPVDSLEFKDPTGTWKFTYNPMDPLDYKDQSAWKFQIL
Outline: as §1

ETV1 = ETV1 (Homo sapiens, UniProt P50549 1-477); conditions: protein: recombinant; tags: N-terminal GST; dsDNA, one strand shown
Chain of ETV1 (P50549 whole entry): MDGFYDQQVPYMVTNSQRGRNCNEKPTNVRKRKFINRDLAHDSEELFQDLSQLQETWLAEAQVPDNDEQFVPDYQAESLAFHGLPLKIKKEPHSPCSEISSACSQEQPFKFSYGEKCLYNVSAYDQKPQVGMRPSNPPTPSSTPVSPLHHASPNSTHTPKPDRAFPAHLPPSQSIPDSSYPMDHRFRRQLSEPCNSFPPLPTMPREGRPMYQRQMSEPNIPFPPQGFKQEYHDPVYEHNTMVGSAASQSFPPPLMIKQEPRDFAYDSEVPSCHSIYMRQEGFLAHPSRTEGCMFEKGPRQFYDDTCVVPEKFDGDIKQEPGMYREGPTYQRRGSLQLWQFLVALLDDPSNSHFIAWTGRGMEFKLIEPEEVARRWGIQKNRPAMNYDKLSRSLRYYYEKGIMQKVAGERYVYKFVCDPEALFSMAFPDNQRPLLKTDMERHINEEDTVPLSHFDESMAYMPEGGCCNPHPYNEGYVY
Outline: as §1

GATATA
binding signal (FLI1): 1.12 fold enrichment (6-mer frequency, TF over GST control)
binding signal (ELK1): 1.06 fold enrichment (6-mer frequency, TF over GST control)
binding signal (GABPA): 1.15 fold enrichment (6-mer frequency, TF over GST control)
binding signal (ERG): 1.13 fold enrichment (6-mer frequency, TF over GST control)
binding signal (ELF1): 1.09 fold enrichment (6-mer frequency, TF over GST control)
binding signal (EHF): 1.18 fold enrichment (6-mer frequency, TF over GST control)
binding signal (SPI1): 1.09 fold enrichment (6-mer frequency, TF over GST control)
binding signal (SPIB): 1.06 fold enrichment (6-mer frequency, TF over GST control)
binding signal (ELK3): 1.17 fold enrichment (6-mer frequency, TF over GST control)
binding signal (FEV): 1.08 fold enrichment (6-mer frequency, TF over GST control)
binding signal (ETV5): 1.13 fold enrichment (6-mer frequency, TF over GST control)
binding signal (HSF1): 1.09 fold enrichment (6-mer frequency, TF over GST control)
binding signal (SPIC): 1.13 fold enrichment (6-mer frequency, TF over GST control)
binding signal (ELF4): 1.06 fold enrichment (6-mer frequency, TF over GST control)
binding signal (ELK4): 1.18 fold enrichment (6-mer frequency, TF over GST control)
binding signal (ETV2): 1.19 fold enrichment (6-mer frequency, TF over GST control)
binding signal (ELF3): 1.33 fold enrichment (6-mer frequency, TF over GST control)
binding signal (CRX): 1.19 fold enrichment (6-mer frequency, TF over GST control)
binding signal (ETV1): 1.08 fold enrichment (6-mer frequency, TF over GST control)
